Data on 13 compounds can be found in PubChem BioAssay (NCI).

What all share (assay): NCI-60 one-dose screen, 48 h (100 = growth as untreated, 0 = no growth, -100 = all killed)
Common to all, as to conditions: 10 µM unless noted

In test [1] the test system is DU-145 prostate.
Test [2] concerns K-562 leukemia.
For test [3], the system named is MALME-3M melanoma.
The test system of test [4] is MDA-MB-231 breast.
Test [5] relates to RXF 393 renal.
The subject of test [6] is SF-268 CNS.
Test [7] concerns SF-295 CNS.
In test [8] the test system is SF-539 CNS.
Test [9] deals with UACC-257 melanoma.
Test [10] relates to M14 melanoma.
Test [11] deals with HCT-15 colon.
Test [12] concerns HT29 colon.
For test [13], the system named is SNB-75 CNS.
In test [14] the test system is SNB-19 CNS.
Test [15] has as its system U251 CNS.
In test [16] the test system is PC-3 prostate.
Test [17] concerns SK-MEL-5 melanoma.
The subject of test [18] is UACC-62 melanoma.
For test [19], the system named is LOX IMVI melanoma.
Test [20] concerns SK-MEL-28 melanoma.

The panel holds about 83,000 compounds, 20% with a hit somewhere; the sample as a whole holds those more often.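 Single-concentration screen, 48 h exposure, 96-well plates. Endpoint: percent growth. Below 10 = active.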 Values without a mark were called inactive. Calls of active or inactive are those of the source.

Take `CCCCCCCCCNCCCCCCCCC`: the growth in test [1] is 76.5%; in test [2] it was 5.9% (active); in [3], 18.4%; in test [4], 66.3%; in test [5], 50.5%; in test [6] it was 79.8%. Also, the growth in [7] was 66.6%; in [8] it was 56.7%; in test [9], 67.2%; in test [10] it was -48.6% (active); in test [11], 32.4%; in test [12] it was 0.373% (active). For the same compound, the growth was 67.2% in [13]; 82.2% in test [14]; 49% in test [15]; 59.4% in test [16]; 54.1% in test [17]; 83.2% in [18]. The growth in [19] is 41.9%; in test [20] it was 43.5%.

For `O=C(c1ccc(F)c(F)c1Nc1ccc(I)cc1F)N1CC(O)([C@@H]2CCCCN2)C1`, the growth in [1] was 46.3%; in test [2], -26.8% (active); in test [3], -21.8% (active); in test [4] it was 0.9% (active); in test [5], -32.3% (active); in test [6], 44.6%. The growth was 54.9% in test [7]; 29.2% in test [8]; -10.8% (active) in test [9]; -30.6% (active) in test [10]; 25.6% in [11]; -18.5% (active) in test [12]. Further, the growth in [13] was 21.7%; in [14], 36.4%; in test [15], 15.3%; in test [16] it was 38.6%; in [17] it was -92.9% (active); in test [18], -5.75% (active). Further, the results for the growth in test [19] and in test [20] were -84.1% (active) and -1.76% (active), respectively.

For `Nc1ncnc2c1c(-c1cccc(OCc3ccccc3)c1)cn2C1CC(CN2CCC2)C1` (stereo not given), the growth in [1] was 44.5%; in test [2] it was -45.7% (active); in test [3], -79.7% (active); in [4] it was 3.88% (active); in test [5] it was -16.4% (active); in test [6], 17.3%. The growth in test [7] was -47.3% (active); in test [8] it was -84.4% (active); in test [9], -79.4% (active); in test [10] it was -78.1% (active); in test [11], 10.1%; in test [12], -39.8% (active). The growth in test [13] is -28.7% (active); in test [14], 32.1%; in [15], -17.9% (active); in test [16], 27.4%; in test [17], -96.7% (active); in test [18], -55.9% (active). In addition, the growth in [19] is -75% (active); in test [20], -69.6% (active).

In the case of `C[C@@H](Oc1cc(-c2cnn(C3CCNCC3)c2)cnc1N)c1c(Cl)ccc(F)c1Cl`, the growth was -0.0589% (active) in test [1]; -38.7% (active) in [2]; -88.2% (active) in test [3]; -58.6% (active) in test [4]; -87.3% (active) in [5]; 1.66% (active) in test [6]. For the same compound, the growth was -72.1% (active) in test [7]; -95.5% (active) in [8]; -83.3% (active) in test [9]; -77.2% (active) in test [10]; -5.99% (active) in [11]; -49.4% (active) in test [12]. The growth in test [13] was -67.7% (active); in test [14] it was 3.67% (active); in test [15], -71.9% (active); in test [16], -5.54% (active); in test [17] it was -99.8% (active); in test [18] it was -83.5% (active). Also, the growth was -90.8% (active) in test [19] and -84.7% (active) in [20].

Take `S=C(NCc1ccc2c(c1)OCO2)N1CCN(c2ncnc3c2oc2ccccc23)CC1`: the growth in [1] was 35.4%; in test [2] it was 19.4%; in [3] it was 51.1%; in test [4], 57.1%; in test [5], 50.7%; in test [6], 42.2%. Also, the growth in test [7] was 26.4%; in test [8], 39.7%; in [9], 9.31% (active); in [10] it was 35.2%; in [11], 37.1%; in test [12], 28.9%. In addition, the growth in test [13] is 37.6%; in test [14], 49.1%; in test [15], 41.3%; in [16] it was 27.3%; in test [17], -46% (active); in [18] it was 31%. The growth was 44.6% in test [19] and 52.9% in [20].

As for `CN1CC[C@H](c2c(O)cc(O)c3c(=O)cc(-c4ccccc4Cl)oc23)[C@H](O)C1`, the growth is 9.08% (active) in [1]; 6.14% (active) in [2]; -45.3% (active) in [3]; 1.35% (active) in test [4]; -65.5% (active) in [5]; 4.21% (active) in [6]. Besides, the growth was 8.48% (active) in test [7]; -28% (active) in [8]; -23.8% (active) in [9]; -50.1% (active) in test [10]; 4.15% (active) in test [11]; -19.8% (active) in test [12]. The growth was -59.7% (active) in test [13]; 10.1% in test [14]; 5.78% (active) in test [15]; -4.62% (active) in test [16]; -19% (active) in test [17]; -49.6% (active) in [18]. The growth is 4.81% (active) in test [19] and -29.4% (active) in test [20].

With `COc1ccc(S(=O)(=O)N(C(C)=O)c2ccccc2/C=C/c2cc[n+]([O-])cc2)cc1`, the growth in test [1] was 16%; in [2] it was 7.61% (active); in [3], 47%; in [4] it was 45.6%; in test [5] it was -5.21% (active); in [6], 34.6%. Also, the growth in [7] was 13.7%; in test [8], -30.4% (active); in test [9] it was 65.5%; in test [10] it was -14.3% (active); in test [11], 17.9%; in [12], 1.49% (active). Further, the growth in test [13] was 4.75% (active); in [14] it was 25.4%; in test [15], 9.19% (active); in [16] it was 17.9%; in test [17], 7.61% (active); in test [18], 37.1%. Besides, the figures for the growth in test [19] and in test [20] were 18% and 45.4%, respectively.

For the compound `O=C(Nc1cccc(Cl)c1)Nc1ncc(CCNc2ncnc3ccsc23)s1`, the growth was 50.6% in [1]; 13.8% in test [2]; 19% in [3]; 41.5% in test [4]; -0.457% (active) in test [5]; 39.4% in [6]. Moreover, the growth in test [7] was 20%; in [8] it was 24%; in [9], 11.5%; in [10], 10.3%; in test [11], 22.9%; in test [12] it was 19.7%. In addition, the growth is 25.6% in test [13]; 64.9% in [14]; 38.4% in test [15]; 8.62% (active) in test [16]; -52% (active) in [17]; -24.7% (active) in test [18]. For the same compound, the growth is 16.4% in test [19] and 33.5% in test [20].

`CC(=O)CC1CCCC1c1ccc2ccccc2c1` (stereo not given): the growth in [1] was 107%; in test [2], 104%; in [3], 99.1%; in test [4], 102%; in [5], 109%; in test [6], 102%. The growth in test [7] was 106%; in test [8], 95.8%; in test [9] it was 97.8%; in test [10], 109%; in [11], 103%; in test [12] it was 95.8%. Also, the growth in [13] is 93.8%; in test [14], 104%; in test [15], 94.4%; in test [16], 91.9%; in [17] it was 101%; in test [18], 99.6%. The growth in test [19] was 97.8%; in test [20], 103%.

For `CCCCn1c(C)nc2ccc(Nc3nc(N4CCN(C)CC4)nc4nc[nH]c34)cc21`, the growth in test [1] is 91.8%; in [2], 83.2%; in [3], 102%; in test [4] it was 86.2%; in test [5], 95%; in [6] it was 73.2%. In addition, the growth in test [7] was 105%; in test [8], 87.6%; in [9], 101%; in [10] it was 107%; in [11] it was 110%; in [12] it was 90.9%. Further, the growth in test [13] was 63.5%; in test [14], 95.6%; in [15] it was 82.9%; in [16] it was 84.2%; in [17], 86.8%; in test [18], 91.9%. The growth is 83.9% in test [19] and 109% in test [20].

Regarding `CCN(CC)c1cc2oc3cc(N)cc(=N)c-3nc2cc1C`, the growth is 85.7% in test [1]; 24.9% in [2]; 1.85% (active) in test [3]; 26.7% in [4]; 86.2% in test [5]; 64.5% in test [6]. In addition, the growth in test [7] was 48.1%; in [8], 1.94% (active); in [9], 32.9%; in [10], 25.5%; in test [11] it was 37.8%; in test [12], 86.7%. The growth in test [13] was 11.6%; in test [14] it was 69.7%; in test [15], 19.4%; in test [16], 39.2%; in test [17], -2.64% (active); in [18], 30.8%. The growth in test [19] is -0.53% (active); in [20] it was 34.3%.

With `CCCCCc1ccc(C)cc1OC(=O)CCl`, the growth in test [1] is 109%; in test [2], 98.8%; in [3], 90.9%; in test [4] it was 110%; in [5], 103%; in test [6], 105%. In addition, the growth in test [7] is 102%; in test [8], 112%; in test [9] it was 107%; in test [10], 111%; in test [11] it was 110%; in test [12], 100%. Further, the growth in test [13] was 90%; in [14], 105%; in test [15], 101%; in [16], 88.4%; in test [17], 103%; in test [18], 113%. In addition, the growth was 106% in test [19] and 113% in test [20].

In the case of `Cn1c(=O)c(F)c(Nc2ccc(I)cc2F)c2c(=O)n(C[C@@H](O)CO)cnc21`, the growth is 52.1% in test [1]; 28.5% in [2]; 0.26% (active) in [3]; 19% in [4]; -3.91% (active) in test [5]; 59.5% in test [6]. In addition, the growth is 77.5% in test [7]; 52.3% in test [8]; -21.4% (active) in test [9]; 6.75% (active) in test [10]; 54.6% in test [11]; 7.51% (active) in test [12]. The growth in test [13] was 62.7%; in test [14], 42.6%; in [15], 31.4%; in [16] it was 68.4%; in test [17] it was 36.3%; in test [18], 0.259% (active). In addition, the growth was 15.3% in test [19] and 0.0364% (active) in test [20].
